# The supplement of paper PMC10338343
# ± gives the standard deviation.
# Tested on: MILI (PIWIL2) piRISC loaded with L1MC piRNA (26 nt)
# Assay: pre-steady-state target cleavage rate (min^-1); guide: L1MC piRNA 5'p-UAACUAAAUACUAUGCAAGCUGUAGG; MIWI and MILI are mouse PIWI proteins and EfPiwi is from a freshwater sponge; tags in brackets are library labels; higher = faster piRNA-guided slicing of the target
# Details: auxiliary factor: 500 nM mouse GTSF1
# Outline: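 Active affinity-purified piRISC (1 nM) loaded with one synthetic guide was mixed with a transcribed, DNA-blocked target RNA library (0.1 nM), with or without 500 nM GTSF1 partner protein, in HEPES–potassium acetate buffer at 33 °C for 0–8 or 0–960 min. Uncleaved targets were sequenced, normalised to depth and to weakly complementary targets, and pooled across three trials, with k3 capped at 0.0001 min^-1. The pre-steady-state cleavage rate was determined with a burst-and-steady-state fit.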
row,Sequence,pre-steady-state target cleavage rate
1,UCCUGGAUGUCCUUCCUUAGUAUUUAGUUA,0.00908 ± 0.0046
2,UCCUCCUACAGCUUGCAUAGUAUAAAGUAA,0.0819 ± 0.019
3,UCCUGGAUGAGCUUGGAUAGUAUUUUGUUA,0.141 ± 0.029
4,UCCUGGAUGAGCUUGCAUAGUAUUUUGAAA,0.0223 ± 0.0096
5,UCCUGGAUGUCGUUGCUUAGUAUUAAGUUA,0.03 ± 0.0099
6,UCCUGGAUCAGCUUGCUUAGAAUUUAGUUA,0.0318 ± 0.0073
7,UCCUGGAUGUCCAUGCAAAGUAUUUAGUUA,0.0101 ± 0.0043
8,UCCUGGAUCAGCUUCCAUAGAAUUUAGUUA,0.0103 ± 0.0054
9,UCCUGGUACAGCUUGCAUAGUAUAUAGAUA,0.014 ± 0.0071
10,UCCUGGUACAGCUUCGAUAGUAUUUAGAAA,0.0453 ± 0.014
11,UCCUGGAUCAGCAAGCAUAGUAUUUAGAAA,0.101 ± 0.013
12,UCCUGGAUGUCGAAGCAUAGUAUUUAGAUUA,0.00757 ± 0.0041
13,UCCUGGAUGUGCUUGCAUAGUAUAUUGUUA,0.0146 ± 0.0062
14,UCCUGCUACAGCUUGCAUAGAAUUUAGUAA,0.237 ± 0.062
15,UCCUGGAUGUCCUUGACAUAGUAUUUAGUUA,0.0214 ± 0.0096
16,UCCUGGUACAGCUUGCAAAGUAUUUACUUA,0.0515 ± 0.015
17,UCCUGGAUGUGCUUGCAUAGUAUUUACAUA,0.0112 ± 0.0044

row,Sequence,pre-steady-state target cleavage rate
1,UCCUGGAACAGCUUGGAUAGUAUUUACUUA,0.0413 ± 0.012
2,UCCUGGAUGUCCUUGCAUAGUAUUAACUUA,0.0115 ± 0.0049
3,UCCUGGAUCAGCUUGCAUAGAAUUUACAAA,0.00722 ± 0.0036
4,UCCUGGAACAGCAUGCAUAGAAUUUAGUUA,0.0767 ± 0.018
5,UCCUGGUACACGUUGCAUAGUAUUUUCAAA,0.02 ± 0.011
6,UCCUGGAUCAGCUUGCAUUGUAUUUAGAAA,0.0362 ± 0.013
7,UCCUGGAACACCUUGCAUAGUAUUUACAAA,0.071 ± 0.02
8,UCCUGGAUCACCUUCCAUAGUAUUUAGUUA,0.0405 ± 0.012
9,UCCUGCUACAGGUUGCAUAGUAUUUACUUA,0.0231 ± 0.011
10,UCCUGCUAGAGCUUGCAUAGUAUUUUCAAA,0.0124 ± 0.0058
11,UCCUGGAUGAGCUUGCAUACUAUUUACUUA,0.00478 ± 0.0043
12,UCCUGGAUGAGCUUGCAUAGUAAAAAGUUA,0.0673 ± 0.016
13,UCCUGGAUGUCGUUGCAUAGCAUUUAGUUA,0.0206 ± 0.007
14,UCCUGGAUGACCUUGCAUAGUAUUUAGAAA,0.133 ± 0.038
15,UCCUGGAUCAGCUUGCAUAGUUAUUAGUAA,0.00826 ± 0.0047
16,UCCUGGAUGUCCUAGCAUUGUAUUUAGUUA,0.0111 ± 0.0048
17,UCCUGGAUGUCGUAGCUUAGUAUUUAGUUA,0.0118 ± 0.0046

# Same assay, conditions: auxiliary factor: none (no GTSF1)
row,Sequence,pre-steady-state target cleavage rate
1,UCCUGGAUGUCGAACGAUAGUAUUUAGAUA,< 0.0001
2,UCCUGGAUGUCGAACGAUAGUAUUUAAGUUA,< 0.0001
3,UCCUGGAUGUCGAACGUAUGUAUUUUCAAA [g6:g11:cont:t1A],< 0.0001
4,UCCUGGAUGUCGAACGUAUGUGUUUAGUUA,< 0.0001
5,UCCUGGAUGUCGAACGAUAGUUAAUAGUUA,< 0.0001
6,UCCUGGAUGUCGAACCAUAGUAUUUUCAAA [g6:g15:cont:t1A],< 0.0001
